# Laboratory results: PubChem BioAssay
# Where “and” joins values, the source holds several entries; their conditions need not be identical. Equal entries are not always repeated. Inconclusive results are not listed. Calls of active or inactive are those of the source. Cut-off read from the data, not from the text of the source, unless noted: active = inhibition above about 80%; inactive = the rest.
# Tests used:
# [1] = target: ATP-dependent translocase ABCB1 (Homo sapiens) (UniProt P08183); experiment: MDR1 (ABCB1) efflux transporter inhibition, cell-based (AID 377; in the data active = fluorescence slope change above about 50%); conditions: MDR1-expressing cells, fluorescent substrate accumulation slope; stronger effect = higher value; concentration not given here
# Chain of ATP-dependent translocase ABCB1 (Homo sapiens) (P08183 whole entry, looked up): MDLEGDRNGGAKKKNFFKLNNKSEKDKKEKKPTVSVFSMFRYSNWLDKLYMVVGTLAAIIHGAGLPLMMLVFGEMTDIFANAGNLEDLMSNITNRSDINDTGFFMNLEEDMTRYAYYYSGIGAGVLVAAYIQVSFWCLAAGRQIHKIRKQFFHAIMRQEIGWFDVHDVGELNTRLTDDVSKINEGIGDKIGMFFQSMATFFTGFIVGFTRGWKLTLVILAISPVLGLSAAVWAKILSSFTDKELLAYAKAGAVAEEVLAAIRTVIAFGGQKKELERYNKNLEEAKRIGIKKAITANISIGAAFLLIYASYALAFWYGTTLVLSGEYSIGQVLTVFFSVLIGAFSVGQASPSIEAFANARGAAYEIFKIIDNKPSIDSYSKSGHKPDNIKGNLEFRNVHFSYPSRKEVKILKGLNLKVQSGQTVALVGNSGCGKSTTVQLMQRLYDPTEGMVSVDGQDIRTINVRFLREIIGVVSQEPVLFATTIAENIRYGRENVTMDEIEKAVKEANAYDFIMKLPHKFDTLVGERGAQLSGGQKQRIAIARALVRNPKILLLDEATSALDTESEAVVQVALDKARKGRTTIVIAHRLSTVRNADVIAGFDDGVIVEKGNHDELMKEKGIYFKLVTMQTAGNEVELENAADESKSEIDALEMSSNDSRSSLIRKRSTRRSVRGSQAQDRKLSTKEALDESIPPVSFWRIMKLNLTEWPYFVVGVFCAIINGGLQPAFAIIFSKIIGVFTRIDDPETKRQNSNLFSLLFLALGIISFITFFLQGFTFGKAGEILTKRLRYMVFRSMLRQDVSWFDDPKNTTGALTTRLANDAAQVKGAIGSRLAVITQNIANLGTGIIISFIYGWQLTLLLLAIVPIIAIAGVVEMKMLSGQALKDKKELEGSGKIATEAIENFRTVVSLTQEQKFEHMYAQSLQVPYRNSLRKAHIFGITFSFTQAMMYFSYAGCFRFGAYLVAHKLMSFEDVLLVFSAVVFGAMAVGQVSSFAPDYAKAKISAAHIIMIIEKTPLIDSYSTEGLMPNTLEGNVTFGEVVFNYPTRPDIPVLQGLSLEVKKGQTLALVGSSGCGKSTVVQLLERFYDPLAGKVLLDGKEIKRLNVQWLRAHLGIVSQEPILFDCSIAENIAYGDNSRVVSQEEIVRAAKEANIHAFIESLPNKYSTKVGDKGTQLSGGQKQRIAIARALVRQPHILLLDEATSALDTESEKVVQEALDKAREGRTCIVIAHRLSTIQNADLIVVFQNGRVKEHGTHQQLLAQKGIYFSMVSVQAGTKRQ
# [2] = hESC survival regulators, cell-based (AID 493140; call rule not given here;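 note: cells exposed to compounds for four days before counting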); conditions: human embryonic stem cell survival screen; stronger effect = higher value
# [3] = Cy5 fluorescence interference with SSB-bound oligo, artefact control for HCV NS3 helicase inhibitor project, biochemical, NIH Clinical Collection, E. coli SSB (AID 743268; call rule not given here)
# [4] = test system: Hepatitis C virus NS3 helicase; experiment: HCV NS3 helicase inhibitors, primary screen, biochemical, fluorescence polarization, NIH Clinical Collection (AID 743270; call rule not given here); conditions: NS3 helicase binding to Cy5-dT15 DNA, stronger effect = higher value, concentration not given here
# [5] = target: Single-stranded DNA-binding protein (Escherichia coli (strain K12)) (UniProt P0AGE0); experiment: E. coli SSB displacement from DNA, counter-screen for HCV NS3 helicase inhibitor project, biochemical, fluorescence polarization, NIH Clinical Collection (AID 743271; in the data active = inhibition above about 28%); conditions: stronger effect = higher value, concentration not given here
# [6] = fluorescence interference in NS3h assay format, artefact control for HCV NS3 helicase inhibitor project, biochemical, NIH Clinical Collection (AID 743272; call rule not given here;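 note: HCV NS3 helicase with a Cy5 labelled single stranded DNA probe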); conditions: fluorescence interference counterscreen, stronger effect = lower value
# [7] = test system: Neuropilin-2 / VEGF-C interaction (human); experiment: inhibitors of NRP2–VEGF-C binding, biochemical, microplate binding format, z-score (AID 743281; call rule not given here); conditions: microplate NRP2/VEGF-C binding assay; stronger effect = lower value
# [8] = modulation of C. elegans fzo-1 (AID 1259413; call rule not given here;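 note: fzo-1 mutant C. elegans worms in liquid wells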); conditions: C. elegans fzo-1 modulator screen, mean read-out; stronger effect = higher value
# [9] = differential killing of epithelial or mesenchymal cells, primary screen, imaging, PC-3E GFP, TEM4-18 mCherry, co-culture (AID 1345086;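 active = compounds killing one labelled cell type while sparing the other, by normalised counts and ratio limits, not self-fluorescent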;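 note: cells exposed to compound for 72 h before imaging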;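 for red/green cell ratio (normalised): normalised mesenchymal count divided by normalised epithelial count so high means epithelial killing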); conditions: imaging cell counts, at 1 µM
# [10] = survival rescue of mitochondrial mutant cells in low glucose, primary screen, MELAS cybrids, Rieske KO mouse fibroblasts, CellTiter-Glo (AID 1508586;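 active = mean z-score across replicates of 1.96 or higher in either the MELAS or the Rieske mutant cell line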;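 note: z relative to plate mean and SD of compound and empty wells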)
# [11] = target: NAD(+) hydrolase SARM1 (Homo sapiens) (UniProt Q6SZW1); experiment: SARM1 TIR NADase inhibitors, cell lysate, NAD-Glo luminescence (AID 1508614;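 active = compound whose remaining NAD level is above about 45 nM, limit read from the data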;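 note: higher remaining NAD means stronger inhibition of SARM1 NADase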); conditions: SAM-TIR HEK293T lysate NADase, at 1 µM, stronger effect = higher value
# Chain of NAD(+) hydrolase SARM1 (Homo sapiens) (Q6SZW1 whole entry, looked up, the tested form may be a part): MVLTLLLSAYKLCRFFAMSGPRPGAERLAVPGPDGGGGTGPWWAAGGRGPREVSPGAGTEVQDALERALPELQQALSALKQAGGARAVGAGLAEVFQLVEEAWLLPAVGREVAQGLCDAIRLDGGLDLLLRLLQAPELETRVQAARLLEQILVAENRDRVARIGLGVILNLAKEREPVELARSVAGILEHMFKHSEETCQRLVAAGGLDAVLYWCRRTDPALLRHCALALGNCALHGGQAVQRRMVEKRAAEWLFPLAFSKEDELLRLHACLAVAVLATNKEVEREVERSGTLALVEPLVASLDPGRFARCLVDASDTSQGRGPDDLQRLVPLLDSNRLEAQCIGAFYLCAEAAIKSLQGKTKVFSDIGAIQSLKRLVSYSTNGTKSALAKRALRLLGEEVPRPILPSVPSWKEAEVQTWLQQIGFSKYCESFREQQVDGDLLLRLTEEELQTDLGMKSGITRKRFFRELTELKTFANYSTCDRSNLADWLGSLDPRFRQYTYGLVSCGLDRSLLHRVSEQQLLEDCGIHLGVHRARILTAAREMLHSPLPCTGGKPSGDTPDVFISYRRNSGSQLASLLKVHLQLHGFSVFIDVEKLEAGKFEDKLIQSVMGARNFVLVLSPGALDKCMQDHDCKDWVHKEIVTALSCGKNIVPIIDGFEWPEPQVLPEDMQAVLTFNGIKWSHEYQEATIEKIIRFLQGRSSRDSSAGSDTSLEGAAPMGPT
# [12] = target: Mitogen-activated protein kinase 7 (Homo sapiens) (UniProt Q13164); experiment: ERK5 transactivation activators in reporter cells, primary screen, cell-based, HTS (AID 1508626;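 active = luciferase signal above three times the same-plate solvent-only control wells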;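 note: luciferase driven by Gal4-ERK5 fusion binding five Gal4 sites before minimal TATA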); conditions: HeLa Gal4-ERK5 transactivation, 18 h, at 5 µM, stronger effect = higher value
# Chain of Mitogen-activated protein kinase 7 (Homo sapiens) (Q13164 whole entry, looked up, the tested form may be a part): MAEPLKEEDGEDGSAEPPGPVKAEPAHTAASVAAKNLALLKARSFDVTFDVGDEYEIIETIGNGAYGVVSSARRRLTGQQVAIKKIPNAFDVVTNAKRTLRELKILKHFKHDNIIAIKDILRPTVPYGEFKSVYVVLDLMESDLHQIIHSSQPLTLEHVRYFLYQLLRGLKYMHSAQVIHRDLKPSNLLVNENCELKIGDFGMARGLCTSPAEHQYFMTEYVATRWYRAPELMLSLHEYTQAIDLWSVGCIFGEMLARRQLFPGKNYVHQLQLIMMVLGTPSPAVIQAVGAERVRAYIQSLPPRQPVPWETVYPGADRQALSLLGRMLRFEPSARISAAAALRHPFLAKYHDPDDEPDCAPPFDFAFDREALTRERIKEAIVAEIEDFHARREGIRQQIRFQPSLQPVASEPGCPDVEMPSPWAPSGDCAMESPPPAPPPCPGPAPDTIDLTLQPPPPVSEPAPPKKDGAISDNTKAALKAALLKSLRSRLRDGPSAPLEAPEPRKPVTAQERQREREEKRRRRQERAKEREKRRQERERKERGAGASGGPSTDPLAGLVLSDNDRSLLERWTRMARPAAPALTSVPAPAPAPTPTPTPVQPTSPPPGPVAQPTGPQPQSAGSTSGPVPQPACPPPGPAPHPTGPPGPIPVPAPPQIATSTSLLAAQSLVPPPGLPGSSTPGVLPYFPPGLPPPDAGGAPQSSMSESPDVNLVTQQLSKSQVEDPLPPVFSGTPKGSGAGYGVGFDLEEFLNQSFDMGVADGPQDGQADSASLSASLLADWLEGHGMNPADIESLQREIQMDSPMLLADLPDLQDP
# [13] = viability rescue of complex I mutant cybrids, primary screen, cell-based, galactose medium, ATP luminescence (AID 1645843;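 active = z-score of at least 1.8 in each of two replicates, scored against plate mean and spread of sample wells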;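 note: positive z means more ATP and so rescue of galactose-driven cybrid death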); conditions: complex I mutant cybrid cells, 72 h, stronger effect = higher value
# [14] = LFS_MB_P medulloblastoma growth inhibition, cell-based, chromothripsis tumors, cisplatin or BGB combos (AID 1671449); conditions: LFS_MB_P medulloblastoma cells;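 note: cells exposed for 96 hours; 0% = vehicle DMSO and 100% = killing by high DMSO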
# [15] = HDN33 neuroblastoma growth inhibition, cell-based, chromothripsis tumors, cisplatin or BGB combos (AID 1671450); conditions: HDN33 neuroblastoma cells, stronger effect = higher value;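 note: cells exposed to compound for four days; 0% = vehicle DMSO and 100% = cell killing by high DMSO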
# [16] = ICB984 medulloblastoma cell growth inhibition, synergistic combos for chromothripsis tumors, cisplatin or BGB combos (AID 1671451; call rule not given here;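 note: cells exposed for 96 hours before readout; 0% = vehicle DMSO and 100% = killing by high DMSO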); conditions: ICB984 medulloblastoma cells, drug combinations, stronger effect = higher value
# [17] = LFS_MB_1R medulloblastoma cell growth inhibition, synergistic combos for chromothripsis tumors, cisplatin or BGB combos (AID 1671452); conditions: LFS_MB_1R medulloblastoma cells, stronger effect = higher value;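 note: cells exposed for 96 hours before readout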
# [18] = HTB85 osteosarcoma cell growth inhibition, synergistic combos for chromothripsis tumors, BGB or cisplatin IC20 combos (AID 1671453); conditions: HTB85 osteosarcoma cells, drug combinations, stronger effect = higher value;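 note: cells exposed for 96 hours before readout; 0% = vehicle DMSO and 100% = high DMSO killing control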
# [19] = CRL2098 osteosarcoma cell growth inhibition, synergistic combos for chromothripsis tumors, BGB or cisplatin IC20 combos (AID 1671454); conditions: CRL2098 osteosarcoma cells, drug combinations, stronger effect = higher value;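 note: cells exposed for 96 h before readout; 0% = vehicle DMSO and 100% = killing by high DMSO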
# [20] = HD-MB03 medulloblastoma cell growth inhibition, synergistic combos for chromothripsis tumors, BGB or cisplatin IC20 combos (AID 1671455; in the data active = inhibition above about 83%;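 note: 0% = vehicle DMSO and 100% = high DMSO as cytotoxic control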); conditions: HD-MB03 medulloblastoma cells, stronger effect = higher value
# [21] = UWB1.289 ovarian carcinoma cell growth inhibition, synergistic combos for chromothripsis tumors, BGB or cisplatin combos (AID 1671456); conditions: UWB1.289 ovarian carcinoma cells, stronger effect = higher value;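 note: cells exposed to compound for four days; 0% = vehicle DMSO and 100% = killing by high DMSO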
# [22] = LFS_MB_2R medulloblastoma cell growth inhibition, synergistic combos for chromothripsis tumors, cisplatin combos (AID 1671457); conditions: LFS_MB_2R medulloblastoma cells, stronger effect = higher value;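 note: cells exposed to compound for four days before readout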
# [23] = MDA-MB-436 breast carcinoma cell growth inhibition, synergistic combos for chromothripsis tumors, BGB or cisplatin combos (AID 1671458; call rule not given here;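 note: cells exposed for 96 hours; 0% = vehicle DMSO and 100% = killing by high DMSO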); conditions: MDA-MB-436 breast carcinoma growth inhibition, drug combinations, stronger effect = higher value
# [24] = UWB1.289_BRCA1 ovarian cancer growth, cell-based, BGB or cisplatin combinations (AID 1671459); conditions: UWB1.289 BRCA1 ovarian carcinoma, drug combinations, stronger effect = higher value
# [25] = human astrocyte viability loss, single and combined drugs, cytotoxicity control for chromothriptic childhood tumor combination screen, cell-based, BGB or cisplatin IC20 combos (AID 1671460); conditions: Human astrocytes, drug combinations, stronger effect = higher value;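 note: cells exposed to compounds for 96 hours before viability readout; 0% = vehicle and 100% = killing control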
# [26] = growth inhibition of BT084 medulloblastoma cells, cell-based, ICGC_MB145, cisplatin and BGB IC40 combos (AID 1671461); conditions: drug combinations, stronger effect = higher value;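 note: cells exposed to drugs for 96 hours; 0% = vehicle DMSO and 100% = high DMSO full killing control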
# [27] = growth inhibition of RCMB18 medulloblastoma cells, cell-based, cisplatin and BGB IC40 combos (AID 1671462); conditions: stronger effect = higher value;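 note: cells exposed to compound for four days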
# [28] = growth inhibition of CRL1545 osteosarcoma cells, cell-based, cisplatin and BGB IC20 combos (AID 1671464); conditions: stronger effect = higher value;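 note: cells exposed to compound for 96 hours before readout; 0% = vehicle DMSO and 100% = high DMSO killing control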
# [29] = measured here: combination with BGB IC40, at 0.05 µM
# [30] = measured here: with BGB IC20 combination, at 0.5 µM
# [31] = measured here: with cisplatin IC20 combination, at 0.5 µM
# [32] = measured here: combination with cisplatin, at 0.5 µM
# [33] = measured here: combination with cisplatin, at 5 µM
compound,measurement,setting,value
CC(C)N=c1cc2n(-c3ccc(Cl)cc3)c3ccccc3nc-2cc1Nc1ccc(Cl)cc1,fluorescence slope change,[1],72.8% (active)
same,survival,[2],11.8 (inactive)
same,fluorescence ratio,[3],0.94 (inactive)
same,inhibition,[4],8.52% (inactive)
same,inhibition,[5],6.69% (inactive)
same,fluorescence ratio,[6],0.96 (inactive)
same,z-score,[7],1.38 (inactive)
same,mean signal,[8],220 (inactive)
same,red/green cell ratio (normalised),"[9]; actives lie on both sides, counts scaled to control wells, 1 = unselective",0.91 (inactive)
same,normalised cell number,[9]; measured here: epithelial PC-3E GFP cell survival,0.92
same,normalised cell number,[9]; measured here: mesenchymal TEM4-18 mCherry cell survival,0.84
same,z-score,"[10]; MELAS cybrid survival, CellTiter-Glo 48 h, stronger effect = higher value",-0.332 (inactive) and -3.07 (inactive)
same,z-score,"[10]; Rieske KO mouse fibroblast survival, CellTiter-Glo 72 h",0.691 and -0.422
same,remaining NAD,[11],10 nM (inactive)
same,luciferase signal,[12],104 AU (inactive)
same,z-score,[13],-1.15 (inactive)
same,inhibition,"[14]; at 0.5 µM, stronger effect = higher value",-31% (inactive)
same,inhibition,"[14]; measured here: combination with BGB IC20, at 0.005 µM",13.3%
same,inhibition,"[14]; measured here: combination with BGB IC40, at 0.005 µM",-22.3%
same,inhibition,[14]; [29],-8.73%
same,inhibition,"[14]; measured here: combination with cisplatin, at 0.5 µM, stronger effect = higher value",-48.5%
same,inhibition,"[14]; measured here: combination with cisplatin, at 5 µM, stronger effect = higher value",8.75%
same,inhibition,"[15]; BGB combo, at 5 µM",-36.1%
same,inhibition,[15]; at 0.5 µM,-26.4% (inactive)
same,inhibition,"[15]; cisplatin combo, at 5 µM",-41.4%
same,inhibition,[15]; [30],-15.2%
same,inhibition,[15]; [31],-29%
same,inhibition,"[15]; single agent, at 5 µM",-25%
same,inhibition,"[16]; BGB IC20 combo, at 0.005 µM",-28.4%
same,inhibition,"[16]; BGB IC40 combo, at 0.005 µM",4.64%
same,inhibition,"[16]; BGB IC40 combo, at 0.05 µM",-16%
same,inhibition,[16]; at 0.5 µM,-34.9% (inactive)
same,inhibition,"[16]; cisplatin combo, at 0.05 µM",-16%
same,inhibition,"[16]; cisplatin combo, at 0.5 µM",-47.3%
same,inhibition,"[16]; cisplatin combo, at 5 µM",-19.4%
same,inhibition,"[16]; measured here: 5 uM single agent, at 5 µM",1.51%
same,inhibition,[17]; at 0.5 µM,-25.1% (inactive)
same,inhibition,[17]; [29],-36.1%
same,inhibition,[17]; [32],-57.3%
same,inhibition,[17]; [33],-48.3%
same,inhibition,[18]; at 0.5 µM,-37.4% (inactive)
same,inhibition,"[18]; measured here: with BGB IC20, at 0.5 µM",-54.6%
same,inhibition,"[18]; measured here: with BGB IC20, at 5 µM",-21.7%
same,inhibition,"[18]; measured here: with cisplatin IC20, at 0.5 µM",-36%
same,inhibition,"[18]; measured here: with cisplatin IC20, at 5 µM",-38.1%
same,inhibition,"[18]; single agent, at 5 µM",-29.1%
same,inhibition,[19]; at 0.5 µM,-74.7% (inactive)
same,inhibition,"[19]; measured here: combination with BGB at IC20, at 0.5 µM",-58.6%
same,inhibition,"[19]; measured here: combination with cisplatin at IC20, at 0.5 µM",-130%
same,inhibition,[20]; at 0.5 µM,-15.1% (inactive)
same,inhibition,"[20]; measured here: combo with BGB at IC20, at 0.5 µM",-15%
same,inhibition,"[20]; measured here: combo with cisplatin at IC20, at 0.5 µM",-18.6%
same,inhibition,[21]; at 0.5 µM,-8.97% (inactive)
same,inhibition,"[21]; measured here: inhibition with BGB combination, at 0.05 µM",-17.6%
same,inhibition,"[21]; measured here: inhibition with cisplatin combination, at 0.05 µM",-17.6%
same,inhibition,[22]; at 0.5 µM,-8.06% (inactive)
same,inhibition,[22]; [32],1.44%
same,inhibition,[22]; [33],-0.801%
same,inhibition,[23]; at 0.5 µM,-2.64% (inactive)
same,inhibition,"[23]; measured here: BGB combination, at 0.5 µM",-2.65%
same,inhibition,"[23]; measured here: BGB combination, at 5 µM",-11.8%
same,inhibition,"[23]; measured here: cisplatin combination, at 0.5 µM",-12.6%
same,inhibition,"[23]; measured here: cisplatin combination, at 5 µM",0.559%
same,inhibition,"[24]; BGB combination, concentration series, at 5 µM",-7.22%
same,inhibition,[24]; at 0.5 µM,-11.4% (inactive)
same,inhibition,"[24]; cisplatin combination, concentration series, at 5 µM",14.7%
same,inhibition,[25]; at 0.5 µM,-9.92% (inactive)
same,inhibition,"[25]; measured here: combo with BGB IC20, at 0.5 µM",3.64%
same,inhibition,"[25]; measured here: combo with cisplatin IC20, at 0.5 µM",-24.8%
same,inhibition,[26]; at 0.5 µM,-8.65% (inactive)
same,inhibition,"[26]; cisplatin combination, at 0.5 µM",-22.2%
same,inhibition,"[26]; cisplatin combination, at 5 µM",-55.6%
same,inhibition,"[26]; measured here: BGB IC40 combination 0.05 uM, at 0.05 µM",17%
same,inhibition,"[26]; single agent, at 5 µM",-11.5%
same,inhibition,[27]; at 0.5 µM,-9.43% (inactive)
same,inhibition,"[27]; cisplatin combo, at 5 µM",-32.6%
same,inhibition,"[27]; measured here: BGB IC40 combination, at 0.05 µM",-2.04%
same,inhibition,[27]; [32],-6.22%
same,inhibition,"[27]; single agent, at 5 µM",-9.57%
same,inhibition,[28]; at 0.5 µM,-22.8% (inactive)
same,inhibition,[28]; [30],-40.5%
same,inhibition,[28]; [31],-13.9%
same,inhibition,"[28]; single agent, at 0.05 µM",-3.12%
same,inhibition,"[28]; single agent, at 5 µM",-18.2%
